Reference: PubChem BioAssay (EPA / NIEHS)
Active and inactive are the calls of the source. The calls were made as follows, unless noted: active = hit-call score of the fitted dose curve at least 0.9, where 1 is the maximum; inactive = score below 0.9.

Key:
[1] = target: Peroxisome proliferator-activated receptor gamma (Homo sapiens) (UniProt P37231); assay: OT_PPARg_PPARgSRC1_1440: Odyssey Thera (OT) 24-hour Protein-Complementation Assay for Peroxisome Proliferator-activated Receptor Gamma/ SRC-1 Co-activator (AID 2283388; active = hit-call score of the fitted dose curve at least 0.9, where 1 is the maximum;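 also: nuclear to cytoplasmic ratio of reconstituted Venus YFP fluorescence in fixed imaged cells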)
Chain of Peroxisome proliferator-activated receptor gamma (Homo sapiens) (P37231 whole entry, looked up, the tested form may be a part): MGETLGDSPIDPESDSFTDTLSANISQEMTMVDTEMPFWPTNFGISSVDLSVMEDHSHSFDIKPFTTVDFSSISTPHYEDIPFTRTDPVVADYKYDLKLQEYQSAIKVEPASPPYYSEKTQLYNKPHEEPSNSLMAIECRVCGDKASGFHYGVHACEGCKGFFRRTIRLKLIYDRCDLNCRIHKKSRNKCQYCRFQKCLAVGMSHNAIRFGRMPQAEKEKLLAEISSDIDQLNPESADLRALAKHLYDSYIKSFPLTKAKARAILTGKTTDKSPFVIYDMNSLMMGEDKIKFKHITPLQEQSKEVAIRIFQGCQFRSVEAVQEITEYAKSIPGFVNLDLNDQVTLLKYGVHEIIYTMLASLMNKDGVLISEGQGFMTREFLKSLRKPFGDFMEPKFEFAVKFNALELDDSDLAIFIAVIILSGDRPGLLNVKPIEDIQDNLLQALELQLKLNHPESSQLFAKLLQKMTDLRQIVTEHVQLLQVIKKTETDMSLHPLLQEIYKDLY
Method in brief: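 Protein-fragment complementation between PPARg and coactivator SRC-1 was measured by fluorescence imaging in transiently transfected HEK293T cells after 24 h treatment. Signal was quantified as N/C ratio in the 488 nm channel, with DMSO as negative control.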

[2] = read-out: Tumor necrosis factor receptor superfamily member 6 (Homo sapiens) (UniProt P25445); assay: LTEA_HepaRG_FAS: Life Technologies and Expression Analysis (LTEA) Assay for Fas cell surface death receptor (FAS) using HepaRG (AID 2283447); conditions: mRNA level, 48 h; actives raise or lower the signal
Method in brief: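 Differentiated human HepaRG cells, pre-cultured 48 h, were exposed in duplicate for 48 h to 8-point half-log concentrations (top 100 uM, 0.5% DMSO) in serum-free induction medium; FAS mRNA measured by qRT-PCR, normalized to ACTB/GAPDH/POLR2A, bidirectional fit versus DMSO.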

[3] = read-out: Fatty acid synthase (Homo sapiens) (UniProt P49327); assay: LTEA_HepaRG_FASN: Life Technologies and Expression Analysis (LTEA) Assay for Fatty Acid Synthase (FASN) using HepaRG (AID 2283448); conditions: mRNA level, 48 h; actives raise or lower the signal
Method in brief: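 Transcript-level assay: HepaRG liver cells are treated for 48 h across an eight-point range topping at 100 uM, and FASN mRNA, normalized to three housekeeping genes, is compared with DMSO controls in both directions.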

[4] = read-out: Cyclin D2 (CCND2), CCND2 (gene 894); assay: LTEA_HepaRG_CCND2: Life Technologies and Expression Analysis (LTEA) Assay for Cyclin D2 (CCND2) using HepaRG (AID 2283449); conditions: mRNA level, 48 h; actives raise or lower the signal;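 also: CCND2 transcript measured by TaqMan qRT-PCR and normalised to three housekeeping genes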
Method in brief: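 Differentiated human HepaRG cells were exposed for 48 h in serum-free induction medium to eight half-log concentrations topping at 100 uM (0.5% DMSO vehicle). CCND2 mRNA was quantified by TaqMan qRT-PCR, normalised to ACTB, GAPDH and POLR2A, and fitted bidirectionally against DMSO.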

[5] = read-out: Cyclin Dependent Kinase Inhibitor 1A (CDKN1A), CDKN1A (gene 1026); assay: LTEA_HepaRG_CDKN1A: Life Technologies and Expression Analysis (LTEA) Assay for Cyclin Dependent Kinase Inhibitor 1A (CDKN1A) using HepaRG (AID 2283450); conditions: mRNA level, 48 h; actives raise or lower the signal
Method in brief: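 Read-out is CDKN1A mRNA by TaqMan qRT-PCR, normalized to three housekeeping genes and fitted in both directions against the DMSO baseline. Human HepaRG cells were treated 48 h with test chemicals up to 100 uM in half-log steps, 0.5% DMSO.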

[6] = read-out: catalase (CAT), CAT (gene 847); assay: LTEA_HepaRG_CAT: Life Technologies and Expression Analysis (LTEA) Assay for catalase (CAT) using HepaRG (AID 2283452); conditions: mRNA level, 48 h; actives raise or lower the signal;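 as to AC50: TaqMan qRT-PCR signal normalized to ACTB GAPDH and POLR2A housekeeping genes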
Method in brief: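 Differentiated HepaRG cells in serum-free induction medium were dosed 48 h in duplicate, eight half-log concentrations from 100 uM in 0.5% DMSO. Transcript measured by TaqMan qRT-PCR, normalised to ACTB/GAPDH/POLR2A, fitted bidirectionally against DMSO.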

[7] = read-out: flavin-containing dimethylaniline monooxygenases 3 (FMO3), FMO3 (gene 2328); assay: LTEA_HepaRG_FMO3: Life Technologies and Expression Analysis (LTEA) Assay for flavin-containing dimethylaniline monooxygenases 3 (FMO3) using HepaRG (AID 2283453); conditions: mRNA level, 48 h; actives raise or lower the signal;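 as to AC50: FMO3 transcript by TaqMan qRT-PCR normalized to ACTB GAPDH and POLR2A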
Method in brief: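 HepaRG, 48 h exposure, 8-pt half-log series from 100 uM, 0.5% DMSO vehicle, duplicates; FMO3 transcript by Fluidigm TaqMan qRT-PCR, housekeeping-normalized; gain/loss fit vs DMSO.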

[8] = read-out: Cytochrome P450 (CYP1A1), CYP1A1 (gene 1543); assay: LTEA_HepaRG_CYP1A1: Life Technologies and Expression Analysis (LTEA) Assay for Cytochrome P450 (CYP1A1) using HepaRG (AID 2283454); conditions: mRNA level, 48 h; actives raise or lower the signal
Method in brief: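 HepaRG, 48 h post-plating switched to serum-free induction medium; 8-pt conc-response (top 100 uM, half-log, 0.5% DMSO), duplicates, 48 h. Lysis in RLT, TaqMan qRT-PCR for CYP1A1; gain or loss vs DMSO.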

[9] = read-out: CFLAR gene, CFLAR (gene 8837); assay: LTEA_HepaRG_CFLAR: Life Technologies and Expression Analysis (LTEA) Assay for CFLAR gene using HepaRG (AID 2283455); conditions: mRNA level, 48 h; actives raise or lower the signal
Method in brief: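 HepaRG cells were plated for 48 h, switched to serum-free induction medium, then exposed in duplicate for 48 h to 8 concentrations (top 100 uM, half-log steps, 0.5% DMSO). CFLAR mRNA was measured by qRT-PCR, normalized to ACTB, GAPDH and POLR2A.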

[10] = read-out: Forkhead box O1 (FOXO1), FOXO1 (gene 2308); assay: LTEA_HepaRG_FOXO1: Life Technologies and Expression Analysis (LTEA) Assay for Forkhead box O1 (FOXO1) using HepaRG (AID 2283456); conditions: mRNA level, 48 h; actives raise or lower the signal
Method in brief: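 Differentiated human HepaRG cells in serum-free induction medium were exposed in duplicate for 48 h to eight half-log concentrations (top 100 uM, 0.5% DMSO). FOXO1 mRNA was measured by TaqMan qRT-PCR, normalised to ACTB, GAPDH and POLR2A, and fitted bidirectionally against DMSO.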

[11] = read-out: Cyclin D1 (CCND1), CCND1 (gene 595); assay: LTEA_HepaRG_CCND1: Life Technologies and Expression Analysis (LTEA) Assay for Cyclin D1 (CCND1) using HepaRG (AID 2283451); conditions: mRNA level, 48 h; actives raise or lower the signal;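 as to AC50: TaqMan qRT-PCR transcript level normalised to ACTB GAPDH and POLR2A housekeeping genes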
Method in brief: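 HepaRG plated 48 h, medium switched to serum-free induction medium, chemicals added in duplicate (top 100 uM, half-log steps, 0.5% DMSO) for 48 h, cells lysed, RNA measured by TaqMan qRT-PCR.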

[12] = CEETOX_H295R_OHPREG: CeeTox H295R High-throughput Steroidogenesis Assay for OH-Pregnenolone (OHPREG) (AID 2283434); conditions: actives raise or lower the signal
Method in brief: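 Human adrenal H295R cells were prestimulated 48 h with 10 uM forskolin, then exposed 48 h to chemical in 0.1% DMSO. Medium 17alpha-hydroxypregnenolone was quantified by HPLC-MS/MS after MTBE extraction; bidirectional fitting versus DMSO baseline.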

[13] = CEETOX_H295R_OHPROG: CeeTox H295R High-throughput Steroidogenesis Assay for OH-Progesterone (OHPROG) (AID 2283435); conditions: actives raise or lower the signal;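 as to AC50: 17alpha-hydroxyprogesterone secreted into medium measured by HPLC-MS/MS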
Method in brief: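 Secreted 17alpha-hydroxyprogesterone is read by tandem MS from media of forskolin-primed H295R cells dosed with chemical for 48 h. Activity is fitted in both directions against DMSO baseline; cytotoxic concentrations are re-tested diluted.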

[14] = CEETOX_H295R_ESTRONE: CeeTox H295R High-throughput Steroidogenesis Assay for Estrone (AID 2283441); conditions: actives raise or lower the signal;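 also: estrone secreted into medium measured by LC-MS/MS after dansyl derivatization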
Method in brief: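 H295R cells; 48 h forskolin (10 uM) prestimulation; 48 h compound exposure, 0.1% DMSO final. Medium estrone: MTBE extraction, dansyl derivatization, HPLC-MS/MS. Bidirectional fit vs DMSO.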

[15] = CEETOX_H295R_PROG: CeeTox H295R High-throughput Steroidogenesis Assay for Progesterone (PROG) (AID 2283442); conditions: actives raise or lower the signal;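 as to AC50: human H295R adrenal cells primed with 10 µM forskolin before dosing; progesterone secreted into medium by H295R cells measured by HPLC-MS/MS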
Method in brief: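 Steps: seed H295R cells and let them adhere overnight; prime 48 h with 10 uM forskolin; dose with compound in DMSO at 0.1% final for 48 h; extract medium steroids with MTBE; measure progesterone by LC-MS/MS. MTT viability was run in the same wells.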

[16] = CEETOX_H295R_11DCORT: CeeTox H295R High-throughput Steroidogenesis Assay for 11-Deoxycortisol (11DCORT) (AID 2283432); conditions: actives raise or lower the signal;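 as to AC50: 11-deoxycortisol secreted into the medium measured by LC-MS/MS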
Method in brief: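 H295R cells prestimulated 48 h with 10 uM forskolin, then exposed 48 h to chemical in 0.1% DMSO. 11-Deoxycortisol in medium quantified by HPLC-MS/MS after MTBE extraction; bidirectional fit versus DMSO. MTT viability read in same wells.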

[17] = CEETOX_H295R_CORTIC: CeeTox H295R High-throughput Steroidogenesis Assay for Corticosterone (CORTIC) (AID 2283437); conditions: actives raise or lower the signal;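 also: corticosterone secreted into medium quantified by mass spectrometry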
Method in brief: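 H295R cells were prestimulated 48 h with 10 uM forskolin, then exposed 48 h to test chemical in 0.1% DMSO. Medium corticosterone was MTBE-extracted and quantified by HPLC-MS/MS; bidirectional fit versus DMSO baseline.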

[18] = CEETOX_H295R_CORTISOL: CeeTox H295R High-throughput Steroidogenesis Assay for Cortisol (AID 2283438); conditions: actives raise or lower the signal;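 also: cortisol secreted into medium quantified by LC-MS/MS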
Method in brief: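 Human adrenocortical H295R cells (passage ≤10) received test chemicals for 48 h after forskolin priming. Secreted cortisol was measured by LC-MS/MS.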

[19] = CEETOX_H295R_ANDR: CeeTox H295R High-throughput Steroidogenesis Assay for Androstenedione (ANDR) (AID 2283436); conditions: actives raise or lower the signal
Method in brief: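 H295R human adrenal cells (passages ≤10) were exposed to test chemicals for 48 h; androstenedione in medium was MTBE-extracted and quantified by HPLC-MS/MS against a 7-point standard curve. Bidirectional fitting used DMSO as baseline.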

[20] = CEETOX_H295R_TESTO: CeeTox H295R High-throughput Steroidogenesis Assay for Testosterone (TESTO) (AID 2283457); conditions: actives raise or lower the signal;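 as to AC50: cells exposed to chemicals for 48 h before medium collection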
Method in brief: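 H295R, passage ≤10, 48 h dosing; media extracted with MTBE → HPLC-MS/MS for testosterone; 7-pt standard curve sets LLOQ/ULOQ; bidirectional fit vs DMSO; MTT viability same wells.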

Measured: AC50

Chain of Fatty acid synthase (Homo sapiens) (P49327 whole entry, looked up): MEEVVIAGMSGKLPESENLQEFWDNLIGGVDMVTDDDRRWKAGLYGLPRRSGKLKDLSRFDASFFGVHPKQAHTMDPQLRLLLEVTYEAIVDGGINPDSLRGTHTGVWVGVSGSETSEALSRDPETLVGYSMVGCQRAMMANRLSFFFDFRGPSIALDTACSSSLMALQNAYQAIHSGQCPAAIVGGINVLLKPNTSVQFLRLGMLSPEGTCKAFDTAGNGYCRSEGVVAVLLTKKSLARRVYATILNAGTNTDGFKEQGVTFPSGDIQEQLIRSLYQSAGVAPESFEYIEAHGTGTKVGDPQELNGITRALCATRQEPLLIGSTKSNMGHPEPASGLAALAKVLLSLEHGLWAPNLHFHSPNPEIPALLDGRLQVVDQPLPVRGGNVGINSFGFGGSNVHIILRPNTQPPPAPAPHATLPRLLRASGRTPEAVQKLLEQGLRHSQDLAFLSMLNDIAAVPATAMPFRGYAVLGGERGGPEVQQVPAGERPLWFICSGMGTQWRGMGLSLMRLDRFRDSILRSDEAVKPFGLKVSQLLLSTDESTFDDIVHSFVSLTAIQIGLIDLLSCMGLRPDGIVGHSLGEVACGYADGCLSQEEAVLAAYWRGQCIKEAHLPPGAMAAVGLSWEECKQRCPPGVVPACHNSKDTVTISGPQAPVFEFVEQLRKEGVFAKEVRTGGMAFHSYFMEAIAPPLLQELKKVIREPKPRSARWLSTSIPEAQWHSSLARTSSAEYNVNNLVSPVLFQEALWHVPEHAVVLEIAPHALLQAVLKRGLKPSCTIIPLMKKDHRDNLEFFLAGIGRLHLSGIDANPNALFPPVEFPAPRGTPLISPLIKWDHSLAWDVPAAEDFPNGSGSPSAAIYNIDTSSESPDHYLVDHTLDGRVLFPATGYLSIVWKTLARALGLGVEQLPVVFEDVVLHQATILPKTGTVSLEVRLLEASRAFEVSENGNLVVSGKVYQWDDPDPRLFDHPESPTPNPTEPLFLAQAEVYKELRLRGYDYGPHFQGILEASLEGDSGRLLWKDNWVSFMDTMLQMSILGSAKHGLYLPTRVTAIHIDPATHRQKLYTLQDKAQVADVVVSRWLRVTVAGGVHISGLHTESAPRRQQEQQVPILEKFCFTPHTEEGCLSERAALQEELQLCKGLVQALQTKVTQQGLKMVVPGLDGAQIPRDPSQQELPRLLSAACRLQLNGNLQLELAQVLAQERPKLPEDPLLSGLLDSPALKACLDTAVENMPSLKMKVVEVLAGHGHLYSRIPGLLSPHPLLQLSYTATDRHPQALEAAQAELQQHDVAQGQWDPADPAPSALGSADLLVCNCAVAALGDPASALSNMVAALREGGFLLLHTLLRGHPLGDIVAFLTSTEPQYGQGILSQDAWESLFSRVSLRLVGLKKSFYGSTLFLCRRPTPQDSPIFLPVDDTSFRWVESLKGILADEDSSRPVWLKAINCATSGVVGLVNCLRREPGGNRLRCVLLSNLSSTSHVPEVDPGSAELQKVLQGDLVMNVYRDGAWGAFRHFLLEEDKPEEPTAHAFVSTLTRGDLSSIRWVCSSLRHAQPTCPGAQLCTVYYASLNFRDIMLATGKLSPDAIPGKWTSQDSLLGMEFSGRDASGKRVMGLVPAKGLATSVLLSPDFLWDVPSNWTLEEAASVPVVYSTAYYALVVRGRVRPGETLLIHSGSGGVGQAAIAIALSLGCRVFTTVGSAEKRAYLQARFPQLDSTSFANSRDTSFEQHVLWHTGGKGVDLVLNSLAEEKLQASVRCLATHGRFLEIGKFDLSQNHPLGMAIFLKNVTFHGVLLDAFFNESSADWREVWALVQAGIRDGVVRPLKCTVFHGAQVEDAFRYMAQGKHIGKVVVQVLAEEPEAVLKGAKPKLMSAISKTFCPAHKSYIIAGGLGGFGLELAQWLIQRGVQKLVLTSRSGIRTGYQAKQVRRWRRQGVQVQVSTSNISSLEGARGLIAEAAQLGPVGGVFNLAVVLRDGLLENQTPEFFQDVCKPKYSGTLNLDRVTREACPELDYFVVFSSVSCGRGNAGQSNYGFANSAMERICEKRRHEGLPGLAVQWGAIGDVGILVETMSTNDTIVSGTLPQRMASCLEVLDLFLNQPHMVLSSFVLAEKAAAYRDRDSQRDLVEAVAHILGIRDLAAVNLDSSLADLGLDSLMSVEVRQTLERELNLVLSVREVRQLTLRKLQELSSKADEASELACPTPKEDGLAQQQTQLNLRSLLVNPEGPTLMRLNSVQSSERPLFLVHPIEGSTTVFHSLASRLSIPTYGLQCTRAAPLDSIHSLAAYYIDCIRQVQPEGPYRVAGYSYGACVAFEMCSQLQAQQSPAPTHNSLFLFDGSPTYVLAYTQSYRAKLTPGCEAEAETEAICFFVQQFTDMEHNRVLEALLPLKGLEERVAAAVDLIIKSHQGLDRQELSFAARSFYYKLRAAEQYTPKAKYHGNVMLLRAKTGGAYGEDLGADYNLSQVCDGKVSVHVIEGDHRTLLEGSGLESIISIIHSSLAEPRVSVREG

COCC(C)O (centres undefined)
inactive: [1] | [2] | [3] | [4] | [5] | [6] | [7] | [8] | [9] | [10]

Cc1cc(C)c(O)c(C)c1
inactive: [1] | [2] | [3] | [4] | [5] | [11] | [6] | [7] | [9] | [10]
active: [8] 50 µM

CC#C[C@]1(O)CC[C@H]2[C@@H]3CCC4=CC(=O)CCC4=C3[C@@H](c3ccc(N(C)C)cc3)C[C@@]21C
inactive: [1] | [12] | [14] | [4] | [9]
active: [13] 0.218 µM | [15] 3.9 µM | [2] 22 µM | [5] 39.2 µM | [6] 34.2 µM | [7] 33.4 µM | [8] 50 µM | [10] 3.33 µM

CCCCCCCCCCCCCCCS(=O)(=O)Oc1ccccc1
active: [12] 5.88 µM | [13] 5.48 µM | [15] 4.08 µM | [8] 11.4 µM
not listed: [3] | [19] | [20]
inactive: all other assays above

CCCOc1sc(C(=O)N2CCC(c3cc(CN)ccc3F)CC2)c(C)c1Br
inactive: [1] | [2] | [3] | [4] | [5] | [11] | [6] | [7] | [8] | [9] | [10]

NC(=O)N(O)[C@@H]1C=C[C@H](Oc2cccc(Oc3ccc(F)cc3)c2)C1
active: [2] 67.2 µM | [3] 85 µM | [5] 33 µM | [6] 50 µM | [7] 42.7 µM | [8] 27.3 µM | [9] 67.3 µM | [10] 82.1 µM
inactive: [1] | [16] | [12] | [13] | [17] | [15] | [4]

CC1=C(/C=C/C(C)=C/C=C/C(C)=C/C(=O)O)C(C)(C)CCC1
active: [15] 8.11 µM | [6] 9.37 µM | [7] 0.446 µM | [8] 35.9 µM | [9] 5.84 µM
not listed: [3] | [12] | [14] | [17] | [19] | [20]
inactive: all other assays above

CCC(=C(c1ccc(O)cc1)c1ccc(OCCN(C)C)cc1)c1ccccc1
active: [8] 93.3 µM | [9] 97.3 µM | [10] 82.6 µM
not listed: [14]
inactive: all other assays above

c1ccc2cc3c(ccc4ccccc43)cc2c1
inactive: [1] | [12] | [15] | [2] | [4] | [5]
active: [13] 6.08 µM | [6] 15.4 µM | [7] 13.6 µM | [8] 1.66 µM | [9] 10.5 µM | [10] 17.8 µM

OC1CCC(C2CCCCC2)CC1 (centres undefined)
active: [17] 23.2 µM
not listed: [11] | [12] | [14] | [19] | [20]
inactive: all other assays above

CCc1nn(C2CCCCC2)c2cc(C3(C#N)CCC(C(=O)O)CC3)ccc12 (centres undefined)
active: [2] 31.1 µM | [5] 73.2 µM | [11] 19.5 µM | [6] 77.2 µM | [7] 83.7 µM | [8] 14.4 µM | [9] 8.95 µM | [10] 86 µM
not listed: [3] | [19] | [20]
inactive: all other assays above

COc1ccc([N+](=O)[O-])cc1N
active: [16] 50 µM | [13] 6.07 µM | [17] 8.72 µM | [18] 44.6 µM | [15] 14.2 µM | [8] 50 µM
not listed: [3] | [11] | [19] | [20]
inactive: all other assays above

C=C(C)C(=O)OCCC(F)(F)C(F)(F)C(F)(F)C(F)(F)C(F)(F)C(F)(F)F
active: [8] 10.2 µM
inactive: [1] | [2] | [3] | [4] | [5] | [6] | [7] | [9] | [10]

O=c1c(-c2ccc(O)cc2)coc2cc(O)ccc12
active: [16] 9.01 µM | [12] 4.47 µM | [13] 26.5 µM | [19] 15.2 µM | [17] 1.22 µM | [18] 8.88 µM | [15] 4.62 µM | [20] 16.4 µM
not listed: [11]
inactive: all other assays above
